Here are results for eight molecules from PubChem BioAssay.

The source made the active and inactive calls. Unless noted, how the calls were made is not given here.

In assay [1] the test system is Wnt5a (protein binding on small-molecule microarray). Briefly: Wnt5a binders on small-molecule microarray, primary screen, biophysical, 635/667 nm fluorescence (AID 1142).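 Further: fluorescence read at 667 nm with signal to noise per printed feature.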 The following applies: 635 nm fluorescence, higher = more signal.
Assay [2] can be described thus: cell viability in Huh7 cells, primary screen, cytotoxicity control for HCV replication inhibitor project, CellTiter-Glo luminescence, basal, 48 h (AID 1143).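 Further: Huh7 hepatoma cells carrying a hepatitis C replication reporter with no stimulus; test concentration not given here.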 The following applies: Huh7 HCV replicon, higher = more signal, called active from +8 up or from −8 down.
A short description of assay [3]: P. aeruginosa biofilm formation inhibitors, primary screen, PAO1 strain, BacTiter-Glo luminescence, LB-PBS (AID 1144). To be noted: 12 h, higher = more signal.
The nature of assay [4]: CREB reporter modulators without forskolin, primary screen, cell-based, PC12, CRE-LacZ reporter, unstimulated (AID 1145). The following applies: no forskolin, luminescence, 4.5 h, higher = more signal, called active from +8 up or from −8 down.
Assay [5] can be described thus: CREB reporter modulators under forskolin, primary screen, cell-based, PC12, CRE-LacZ reporter, forskolin-stimulated (AID 1146).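 Further: PC12 cells with 6xCRE LacZ reporter stimulated by forskolin 10 µM; beta-galactosidase reporter signal reflecting CREB driven transcription.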 To be noted: luminescence, 4.5 h, higher = more signal, called active from +8 up or from −8 down.
In assay [6] the target is Streptavidin (Streptomyces avidinii) (UniProt P22629). Briefly: streptavidin binders on small-molecule microarray, primary screen, artefact control for SMM compound annotation, biophysical, 635/667 nm fluorescence (AID 1147).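 Further: signal reflects streptavidin binding to arrayed compounds as a control protein.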 The following applies: streptavidin binding, higher = more signal.
Chain of Streptavidin (Streptomyces avidinii) (P22629 whole entry, looked up): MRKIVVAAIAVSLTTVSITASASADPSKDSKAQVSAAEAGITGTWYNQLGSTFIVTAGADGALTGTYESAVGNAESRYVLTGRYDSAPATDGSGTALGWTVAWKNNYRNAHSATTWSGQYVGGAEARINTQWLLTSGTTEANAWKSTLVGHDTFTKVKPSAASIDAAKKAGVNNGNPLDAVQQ
Assay [7] is described as follows: small-molecule binders of probe aInhba, primary screen, biochemical, small-molecule microarray, 635/667 nm fluorescence (AID 1148).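 Further: score merges 667nm spot fluorescence with signal-to-noise for antibody binding to printed compounds.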 To be noted: higher = more signal.
For assay [8], the target named is Torsin-1A (Homo sapiens) (UniProt O14656). Briefly: torsin A binders from cell lysate, primary screen, small-molecule microarray, wild-type, 635/667 nm (AID 1149). To be noted: COS7 hTOR1A-WT lysate, 635 nm fluorescence, higher = more signal.
Chain of Torsin-1A (Homo sapiens) (O14656 whole entry, looked up): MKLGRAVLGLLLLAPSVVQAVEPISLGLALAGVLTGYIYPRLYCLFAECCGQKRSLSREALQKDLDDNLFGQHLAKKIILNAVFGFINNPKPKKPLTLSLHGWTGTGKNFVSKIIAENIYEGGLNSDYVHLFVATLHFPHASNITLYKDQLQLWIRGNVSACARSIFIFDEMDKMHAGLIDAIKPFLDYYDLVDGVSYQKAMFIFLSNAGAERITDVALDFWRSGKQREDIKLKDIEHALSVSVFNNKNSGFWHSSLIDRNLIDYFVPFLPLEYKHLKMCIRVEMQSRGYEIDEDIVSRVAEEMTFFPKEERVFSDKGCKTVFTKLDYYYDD
Assay [9] has the same target. The experiment in a line: small-molecule binders of mutant TOR1A in lysate, primary screen, cell lysate, small-molecule microarray, COS7 lysate, 635/667 nm fluorescence (AID 1150).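 Further: score pools 667 nm emission and signal to noise measuring lysate protein binding.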 The following applies: COS7 hTOR1A mutant lysate, 635 nm fluorescence, higher = more signal.
Assay [10] has as its system Sonic hedgehog protein (Shh). Briefly: small-molecule binders of Shh protein, primary screen, biochemical, small-molecule microarray, 635/667 nm fluorescence (AID 1151).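 Further: Shh protein binding to compounds spotted on small-molecule microarray slides; score combines spot fluorescence intensity with signal-to-noise across triplicate slides.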 To be noted: small-molecule microarray binding, 635 nm fluorescence; higher = more signal.
The nature of assay [11]: E. coli DRC41 culture turbidity changes, primary screen, E. coli filamentation inducer project, strain DRC41, OD650, 48 h (AID 1152).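 Further: E. coli MC1000 strain DRC41 lacking acrAB efflux pump and sulA.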 To be noted: E. coli DRC41 (acrAB sulA), higher = more signal, called active from +8 up or from −8 down.
Assay [12] is described as follows: small-molecule binders of probe aLefty1, primary screen, biochemical, small-molecule microarray, 635/667 nm fluorescence (AID 1153).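 Further: score merges spot fluorescence with signal-to-noise ratio from the scanned slide images.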 The following applies: higher = more signal.
Assay [13] is described as follows: PSAC antagonists in infected red cells, primary screen, cell-based, P. falciparum Indochina, OD700, 1 h (AID 1154). To be noted: P. falciparum Indochina infected RBC osmotic lysis, higher = more signal, called active from +8 up or from −8 down.
A short description of assay [14]: PSAC antagonists in infected red cells, primary screen, cell-based, P. falciparum Indochina, OD700, 2 h (AID 1155).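 Further: lysis reports solute entry through the parasite surface anion channel PSAC; channel blockers reduce lysis of infected cells.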 To be noted: P. falciparum Indochina infected erythrocytes, osmotic lysis OD700; higher = more signal, called active from +8 up or from −8 down.
A short description of assay [15]: osmotic lysis modulators in infected erythrocytes, primary screen, PSAC antagonist project, cell-based, P. falciparum Indochina, OD700, 3 h (AID 1156). To be noted: higher = more signal, called active from +8 up or from −8 down.
Assay [16] is described as follows: PSAC antagonists in infected red cells, primary screen, cell-based, P. falciparum Indochina, OD700, 18 h (AID 1157). To be noted: P. falciparum Indochina infected erythrocytes, osmotic lysis OD700, 18 h; higher = more signal, called active from +8 up or from −8 down.
Assay [17] in a line: modulators of S6 phosphorylation in cells, primary screen, cell-based, A549, cytoblot, luminescence, serum-stimulated (AID 1158).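 Further: serum-stimulated A549 lung adenocarcinoma cells; signal is phosphorylated S6 detected by cytoblot immunostaining with HRP secondary.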 To be noted: A549 phospho-S6 cytoblot, 5 h, higher = more signal.
The target in assay [18] is NADPH oxidase 2 (Homo sapiens) (UniProt P04839). Briefly: NOX2-dependent H2O2 signal modulators, primary screen, NOX inhibitor project, cell-based, HEK293-NOX2, PMA-stimulated, Amplex Red fluorescence (AID 1159). Further: test concentration not given here. To be noted: 45 min, higher = more signal, called active from +8 up or from −8 down.
Chain of NADPH oxidase 2 (Homo sapiens) (P04839 whole entry, looked up): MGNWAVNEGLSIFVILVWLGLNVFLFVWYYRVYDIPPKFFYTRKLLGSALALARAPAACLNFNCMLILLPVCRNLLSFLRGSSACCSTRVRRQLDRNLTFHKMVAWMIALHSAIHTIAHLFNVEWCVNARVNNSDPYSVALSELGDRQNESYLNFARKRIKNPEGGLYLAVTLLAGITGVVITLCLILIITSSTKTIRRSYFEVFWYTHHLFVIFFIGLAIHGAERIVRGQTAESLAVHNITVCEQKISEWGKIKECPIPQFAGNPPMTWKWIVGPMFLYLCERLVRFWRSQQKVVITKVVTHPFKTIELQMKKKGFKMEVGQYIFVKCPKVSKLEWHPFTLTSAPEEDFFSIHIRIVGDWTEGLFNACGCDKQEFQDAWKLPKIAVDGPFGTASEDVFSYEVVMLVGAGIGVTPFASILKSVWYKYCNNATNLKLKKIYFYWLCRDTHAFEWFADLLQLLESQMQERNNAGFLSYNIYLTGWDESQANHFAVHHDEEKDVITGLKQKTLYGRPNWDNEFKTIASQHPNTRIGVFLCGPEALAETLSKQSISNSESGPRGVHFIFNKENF
Assay [19] has as its target NADPH oxidase 4 (Homo sapiens) (UniProt Q9NPH5). Briefly: NOX4-dependent H2O2 signal modulators, primary screen, NOX inhibitor project, cell-based, HEK293-NOX4, tetracycline-induced, Amplex Red fluorescence (AID 1160). To be noted: 45 min, higher = more signal, called active from +8 up or from −8 down.
The target of assay [20] is NADPH oxidase 5 (Homo sapiens) (UniProt Q96PH1). The experiment in a line: NOX5-dependent H2O2 signal modulators, primary screen, NOX inhibitor project, cell-based, HEK293-NOX5, Amplex Red fluorescence (AID 1161). To be noted: HEK293-NOX5, ionomycin, 45 min, higher = more signal.
Chain of NADPH oxidase 5 (Homo sapiens) (Q96PH1 whole entry, looked up): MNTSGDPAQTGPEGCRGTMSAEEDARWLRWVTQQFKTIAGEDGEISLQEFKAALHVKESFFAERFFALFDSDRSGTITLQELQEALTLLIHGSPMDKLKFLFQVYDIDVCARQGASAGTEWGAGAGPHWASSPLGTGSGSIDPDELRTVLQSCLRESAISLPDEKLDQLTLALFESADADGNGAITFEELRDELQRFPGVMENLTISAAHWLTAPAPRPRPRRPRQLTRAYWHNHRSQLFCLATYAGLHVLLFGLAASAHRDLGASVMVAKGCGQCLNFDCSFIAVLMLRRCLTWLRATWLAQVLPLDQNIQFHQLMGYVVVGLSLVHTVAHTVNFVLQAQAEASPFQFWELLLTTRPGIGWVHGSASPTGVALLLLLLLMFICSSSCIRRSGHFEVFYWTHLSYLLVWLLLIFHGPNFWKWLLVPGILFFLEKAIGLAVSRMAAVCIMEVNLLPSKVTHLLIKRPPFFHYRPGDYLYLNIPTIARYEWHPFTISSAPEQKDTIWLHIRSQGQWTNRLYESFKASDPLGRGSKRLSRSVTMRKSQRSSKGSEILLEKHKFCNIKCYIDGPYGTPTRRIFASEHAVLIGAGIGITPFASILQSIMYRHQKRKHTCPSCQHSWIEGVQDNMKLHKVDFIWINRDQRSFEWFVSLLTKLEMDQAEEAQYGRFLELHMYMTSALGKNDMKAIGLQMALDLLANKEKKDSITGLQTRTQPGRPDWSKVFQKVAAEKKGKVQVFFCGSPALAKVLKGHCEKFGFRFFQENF

Chain of NADPH oxidase 4 (Homo sapiens) (Q9NPH5 whole entry, looked up): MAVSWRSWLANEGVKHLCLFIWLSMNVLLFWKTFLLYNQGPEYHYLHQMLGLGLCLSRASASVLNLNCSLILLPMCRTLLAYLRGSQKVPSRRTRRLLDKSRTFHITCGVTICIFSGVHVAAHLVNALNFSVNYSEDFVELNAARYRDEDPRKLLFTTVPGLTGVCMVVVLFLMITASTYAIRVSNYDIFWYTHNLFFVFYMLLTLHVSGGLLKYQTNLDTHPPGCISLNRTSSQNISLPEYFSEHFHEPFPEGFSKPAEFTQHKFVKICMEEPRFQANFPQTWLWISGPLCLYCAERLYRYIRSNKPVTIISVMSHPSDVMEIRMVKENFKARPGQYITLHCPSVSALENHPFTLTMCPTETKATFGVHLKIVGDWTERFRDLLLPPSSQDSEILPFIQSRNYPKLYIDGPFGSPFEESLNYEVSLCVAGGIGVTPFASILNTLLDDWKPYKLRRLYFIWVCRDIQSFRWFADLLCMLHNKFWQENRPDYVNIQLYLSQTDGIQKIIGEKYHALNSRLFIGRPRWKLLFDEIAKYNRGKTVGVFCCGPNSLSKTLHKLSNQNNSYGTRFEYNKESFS

In the case of `CC(C)(C)OC(=O)CC[C@@]1(C(=O)NCc2ccccc2)N=C(c2ccc(OCCCO)cc2)O[C@@H]1c1ccccc1N=[N+]=[N-]`, the composite z-score in assay [1] was 0.717; in assay [6] it was 1.8; in assay [7] it was 0.0839; in the assay with Torsin-1A (Homo sapiens) [8], -0.183; in the assay with Torsin-1A (Homo sapiens) [9], 1.33; in [10], 0.101. For the same molecule, the composite z-score in assay [12] was 0.347. The z-score in assay [2] was -2.53 (inactive); in [3], 0.014 (inactive); in [4], 1.73 (inactive); in assay [5], -0.947 (inactive); in assay [11] it was 0.775 (inactive); in assay [13], 33.2 (active). In addition, the z-score in assay [14] is 30 (active); in [15] it was 4.99 (inactive); in [16] it was 6.74 (inactive); in assay [17], 0.787; in assay [18], -1.8 (inactive); in [19], 0.457 (inactive). Moreover, the z-score in assay [20] was -1.86.

As for `C=CCN1C(=O)[C@@]2(CCS(=O)(=O)c3ccccc3)N=C(c3ccc(OCCCO)cc3)O[C@H]2c2ccccc21`, the composite z-score was found to be 0.889 in assay [1]; 0.636 in assay [6]; 0.198 in assay [7]; 1.16 in the assay with Torsin-1A (Homo sapiens) [8]; 0.426 with Torsin-1A (Homo sapiens) [9]; 2.07 in assay [10]. The molecule further registered a composite z-score in assay [12] of 0.235. Moreover, the z-score in assay [2] was -2.49 (inactive); in assay [3], 0.369 (inactive); in [4], -0.0808 (inactive); in assay [5], -1.28 (inactive); in assay [11] it was -0.135 (inactive); in assay [13] it was 29.9 (active). The z-score in assay [14] was 25.2 (active); in assay [15] it was 1.73 (inactive); in assay [16], 6.35 (inactive); in assay [17], 1.06; in assay [18] it was -1.42 (inactive); in assay [19], 1.35 (inactive). In [20], this molecule returned a z-score of -0.428.

For `C=CCOC(=O)[C@H]1[C@@H]2C(=O)O[C@@H](c3ccccc3)[C@@H](c3ccccc3)N2[C@@H](c2ccc(OCCOC(=O)[C@H]3C[C@H]4C(=O)N[C@@H](CC(C)C)C(=O)N4[C@H]3c3cccc(OCCO)c3)cc2)[C@]12C(=O)Nc1ccc(I)cc12`, the composite z-score in assay [1] is 0.725; in [6], 0.205; in assay [7], -0.154; with Torsin-1A (Homo sapiens) [8], 0.644; in the assay with Torsin-1A (Homo sapiens) [9], 0.908; in assay [10], 1.73. The composite z-score in [12] is -0.33. The z-score in [2] is 0.0478 (inactive); in assay [3], 0.568 (inactive); in [4] it was 0.411 (inactive); in [5] it was -0.368 (inactive); in assay [11], -0.811 (inactive); in assay [13], 2.5 (inactive). The z-score in assay [14] is 1.3 (inactive); in [15], 0.844 (inactive); in assay [16] it was 0.963 (inactive); in assay [17] it was 0.547; in assay [18], 1.35 (inactive); in assay [19], 1.6 (inactive). Further, the z-score in assay [20] was determined as 1.14.

With `CN(C)C(=O)[C@@]1(CCS(=O)(=O)c2ccccc2)N=C(c2ccc(OCCCO)cc2)O[C@H]1c1ccccc1`, the composite z-score in assay [1] is 0.543; in assay [6] it was 0.926; in [7], 0.0155; with Torsin-1A (Homo sapiens) [8], 1.05; with Torsin-1A (Homo sapiens) [9], 0.548; in [10], -1.01. In [12], this molecule displayed a composite z-score of 0.142. Further, the z-score in assay [2] was -3.07 (inactive); in assay [3], 1.02 (inactive); in assay [4], 0.652 (inactive); in [5], -0.481 (inactive); in assay [11] it was -0.1 (inactive); in assay [13] it was 28.3 (active). Besides, the z-score was 24.3 (active) in assay [14]; 0.873 (inactive) in assay [15]; 1.48 (inactive) in assay [16]; -0.789 in assay [17]; 0.441 (inactive) in [18]; 0.114 (inactive) in assay [19]. In assay [20], this molecule yielded a z-score of -0.948.

Consider `COC(=O)[C@@]1(Cc2ccccc2)[C@@H]2C(=CC(=O)[C@H]2CC(=O)C(=O)N(C)C)CN1C(=O)c1ccccc1`, for which the composite z-score in assay [1] is 0.117; in [6] it was -0.0043; in assay [7], 0.308; with Torsin-1A (Homo sapiens) [8], 0.2; with Torsin-1A (Homo sapiens) [9], 0.239; in [10], -0.2. The molecule also yielded a composite z-score in [12] of 0.0093. The z-score was -2.86 (inactive) in [2]; 0.421 (inactive) in [3]; 0.0075 (inactive) in assay [4]; 0.087 (inactive) in [5]; 0.174 (inactive) in assay [11]; 4.6 (inactive) in assay [13]. In addition, the z-score in assay [14] was 0.329 (inactive); in [15], 0.864 (inactive); in assay [16] it was 0.664 (inactive); in assay [17] it was -0.52; in assay [18], -0.0425 (inactive); in assay [19], 0.705 (inactive). Also, the z-score in assay [20] is 0.16.

`N#Cc1ccc(C(O)C2C=CC3C(=O)N(c4ccccc4)C(=O)C3N2Nc2ccccc2)cc1` (stereo not given): the composite z-score in assay [1] is 0.429; in [6] it was 0.592; in [7], 0.144; with Torsin-1A (Homo sapiens) [8], -0.0489; with Torsin-1A (Homo sapiens) [9] it was 0.227; in [10], -0.669. Further, the composite z-score in assay [12] came to 0.135. Further, the z-score in [2] was -3.06 (inactive); in [3], -0.955 (inactive); in [4], -0.133 (inactive); in [5] it was 0.0648 (inactive); in assay [11], 0.128 (inactive); in assay [13], 5.39 (inactive). Moreover, the z-score in assay [14] is -0.173 (inactive); in assay [15], 1.18 (inactive); in assay [16] it was -0.889 (inactive); in [17] it was 1.64; in [18], -2.73 (inactive); in [19] it was -4.19 (inactive). The molecule further showed a z-score in assay [20] of -3.02.

Take `O=c1n(-c2ccccc2)c(=O)n2n1CC(COc1ccccc1)=C([C@H](O)CCc1ccccc1)[C@@H]2CO`: the composite z-score was -0.0748 in assay [1]; -0.275 in [6]; -0.0618 in [7]; 0.8 in the assay with Torsin-1A (Homo sapiens) [8]; -0.119 with Torsin-1A (Homo sapiens) [9]; 0.426 in [10]. Moreover, the composite z-score in assay [12] was -0.315. In addition, the z-score in assay [2] is -2.16 (inactive); in [3], -0.496 (inactive); in assay [4], 1.49 (inactive); in assay [5], -0.373 (inactive); in assay [11], 2.63 (inactive); in [13], 16.8 (active). Further, the z-score in [14] was 0.497 (inactive); in assay [15], 0.076 (inactive); in [16], -1.51 (inactive); in [17] it was 1.02; in [18], -0.878 (inactive); in assay [19], -0.265 (inactive). The z-score in assay [20] was -0.682.

Regarding `O=C1OCC=C[C@H]2OC34C=CCN(Cn5nnc6ccccc65)C(=O)[C@H]3N(CCCO)C(=O)[C@@H]4[C@@H]12` (stereo not given in full), the composite z-score in assay [1] was -0.439; in [6] it was -0.266; in assay [7], -0.224; with Torsin-1A (Homo sapiens) [8] it was 0.183; with Torsin-1A (Homo sapiens) [9] it was -1.85; in assay [10], 0.182. This molecule yielded a composite z-score in [12] of 0.0861. Further, the z-score was -2.27 (inactive) in [2]; -1.17 (inactive) in assay [3]; -0.887 (inactive) in assay [4]; -0.247 (inactive) in assay [5]; 1.54 (inactive) in [11]; 0.243 (inactive) in [13]. For the same molecule, the z-score in [14] was -1.01 (inactive); in [15], 1.24 (inactive); in [16], -0.602 (inactive); in assay [17] it was 0.277; in [18], 0.847 (inactive); in assay [19], -1.42 (inactive). The z-score in [20] turned out to be 0.1.
